Most compounds without a hit are left out; they make up all but 2.8% or so of the library.
HIF-2a block: HIF-2a reporter inhibitors, primary screen, luminescence, 786-0 RCC cells; 786-0 RCC cells HIF-2a reporter, luciferase luminescence, overnight; inhibition, % at 18.8 µM; actives 0.72% (n = 360,000); AID 624352, 2012;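 active = inhibition of the luminescence signal of 40% or more relative to plate controls, in a single-dose primary screen at 18.75 µM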
Shn3 3UTR inh: reduction of Shn3 3'UTR firefly luciferase signal, primary screen, Schnurri-3 inhibitor project, cell-based, Clone20 osteoblasts, set 2 | Clone20 osteoblast Shn3 3'UTR firefly luciferase, 24 h | inhibition, % at 12.5 µM | actives 0.52% (n = 360,000);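 active = mean inhibition of at least 75% with every replicate also reaching 75%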;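 also: 0% = median of neutral control wells and 100% = pilot-screen positive control compound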
Peg3 prom inh-1: Peg3 promoter-driven luciferase inhibitors, primary screen, cell-based, HeLa, luciferase luminescence. HeLa PEG-Prom luciferase reporter, overnight. inhibition, % at 20 µM. AID 588405, 2011. actives 1.7% (n = 360,000);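 active = inhibition of at least 50% at 20 µM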
MITF TRPM1 inh: inhibitors of MITF-dependent TRPM1 promoter reporter, primary screen, cell-based, SK-MEL-5, single point, luciferase. SK-MEL-5 TRPM1 promoter luciferase, 24 h. inhibition, % at 12.5 µM. actives 0.83% (n = 330,000). AID 488899, 2010;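 active = mean inhibition across replicates of 60% or more, whatever share of single replicates reaches that level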
CF NFkB inh: inhibitors of PAF-induced NF-kB signaling, primary screen, cell-based, GFP fluorescence, uHTS; KKLEB NF-kB-GFP reporter, GFP fluorescence overnight; inhibition, % at 5 µM; actives 0.86% (n = 360,000); AID 588850, 2011;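 active = at least 50% inhibition at 5 µM, scaled per plate between neutral and stimulator controls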;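 also: PAF is a Pseudomonas aeruginosa culture filtrate used as stimulus; plate controls were PAF-stimulated DMSO wells for no effect and unstimulated DMSO wells for full effect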
KKLEB cytotox: cytotoxicity in KKLEB CF airway cells, primary screen, cytotoxicity control for CF NF-kB inhibitor project, cell-based, uHTS, fluorescence assay plates | activity change (cytotoxicity), % at 5 µM | KKLEB CF airway cells viability, ATPlite luminescence, overnight; active compounds read low; cells stimulated with P. aeruginosa culture filtrate | AID 602141, 2011 | actives 0.36% (n = 360,000);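 active = corrected activity change at or below -50% at 5 µM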
Peg3 prom inh-2: Peg3 promoter reporter inhibitors, retest, confirmation, cell-based, HeLa, luciferase reporter, single concentration. shares compounds with Peg3 prom inh-1. HeLa PEG-Prom luciferase reporter, luminescence, overnight. inhibition, % at 20 µM. actives 84% (n = 1,300);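 active = at 20 µM dose, 40% or more inhibition averaged across four replicates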
Starred values were filed as active, the others as inactive; u = inconclusive; x = not tested or not shown.

SMILES | HIF-2a block | Shn3 3UTR inh | Peg3 prom inh-1 | MITF TRPM1 inh | CF NFkB inh | KKLEB cytotox | others
O=c1[nH]c2ccccc2n1C1CCN(C(c2cccs2)c2nnnn2Cc2ccccc2)CC1 (stereo not drawn) | -0.4 | 84.7* | 77.8* | x | 85.6* | -79.4*
S=P1(Oc2ccccc2)Nc2ccccc2N1 | -17.3 | -9.7 | -1.2 | -8.7 | 5.2 | -1.8
NC(Cc1ccc(F)cc1)c1csc(Nc2ncccn2)n1 (stereo not drawn) | -40.5 | 14.9 | -12.2 | x | -7.6 | -25.9
CCN(CC)C(=O)Cn1cc(/C=C2\C(=O)NC(=O)N(c3ccccc3F)C2=O)c2ccccc21 | 43.7* | 43.9 | 57.6* | 10.0 | -33.2 | -4.5 | Peg3 prom inh-2=91.6*
CCCC1CCCCC12C(=O)NC(=O)NC2=O (stereo not drawn) | 10.8 | -1.0 | 0.3 | 2.9 | 21.8 | -3.8
C#CC1(O)CCC2C3CCC4=C/C(=N/OCC(=O)NCC(=O)NC(C(=O)O)C(C)C)CC[C@]4(C)C3CC[C@@]21C (stereo partly drawn) | 13.9 | -5.2 | -22.2 | x | 22.1 | 4.4
O=c1[nH]c2ccccc2n1C1CCN(C(c2nnnn2C2CCCC2)C2CC2)CC1 (stereo not drawn) | -11.3 | -11.3 | 11.3 | x | 12.0 | 6.1
O=C1NC(=O)N(Cc2ccccc2Cl)C(=O)/C1=C/c1cccs1 | 49.6* | -0.9 | 60.0* | 56.1 | 43.0 | -10.6
CC(=O)OC1CCC2(C)C3CCC4(C)C(OC(C)=O)CCC4C3C(C)C2(O)C1 (stereo not drawn) | -2.4 | -0.3 | 0.5 | 8.9 | 8.1 | 3.0
Cc1ncoc1C(=O)NCC1=C(c2ccc3ccccc3c2)C[C@@H]2CC[C@H]1N2Cc1ccco1 | -1.6 | 8.4 | -18.9 | x | -2.9 | -0.1
CC(C)CCNC(=O)c1c(N)n(Cc2ccc3c(c2)OCO3)c2nc3ccccc3nc12 | -2.0 | 25.2 | 45.4 | -1.9 | 9.9 | -8.8
COc1cccc(C(=O)N2CCC3(CC2)OCCO3)c1 | 7.8 | -9.8 | 10.4 | 11.9 | -8.9 | -6.2
CC1CC(C)(O)CC(C(O)CC2CC(=O)NC(=O)C2)C1=O (stereo not drawn) | 54.7* | 93.9* | 96.5* | 67.4* | 91.4* | -0.1
Cc1cccc(C)c1-n1nnnc1C(c1cccc2ccccc12)N1CCC(n2c(=O)[nH]c3ccccc32)CC1 (stereo not drawn) | -10.4 | 4.2 | 43.4 | x | 26.0 | -7.5
c1ccc(Nc2ccc(Nc3ccccc3)cc2)cc1 | -227.7 | -38.9 | -156.0 | -90.4 | 1.7 | 1.9
CC12CC[C@H]3[C@@H](CCC4(O)C[C@H](O)CCC34/C=N/NC(=O)Cc3ccccc3)C1(O)CCC2C1=CC(=O)OC1 (stereo partly drawn) | 2.2 | -5.2 | 18.8 | 1.9 | 8.7 | 5.0
O=C(Cn1cnc2sc3c(c2c1=O)CCCC3)NCCCC(=O)N1CCC2(CC1)OCCO2 | 8.1 | -6.2 | 14.8 | -2.1 | -21.1 | 2.8
CC(C)(C)n1nnnc1C(CCc1ccccc1)N1CCC(n2c(=O)[nH]c3ccccc32)CC1 (stereo not drawn) | -27.4 | -3.7 | 83.6* | x | -18.8 | -5.4 | Peg3 prom inh-2=82.4*
Cn1cccc1/C=C1\C(=O)NC(=O)N(Cc2ccco2)C1=O | 13.8 | -2.8 | 21.8 | -13.1 | 18.6 | -10.1
CNCC(O)c1cc(OCc2ccccc2)c(OCc2ccccc2)cc1F (stereo not drawn) | -18.4 | 23.2 | 98.0* | -20.1 | -9.1 | -8.0 | Peg3 prom inh-2=89.4*
C[C@]12CC[C@H]3C(CCC4(O)CC(O)CC[C@]34C=O)C1=CC[C@H]2c1ccc(=O)oc1 (stereo partly drawn) | 17.9 | 7.3 | 105.2* | u | 48.6 | -43.5 | Peg3 prom inh-2=96.9*
Clc1ccc2c(c1)C(OC1CN3CCC1CC3)c1ccccc1CS2 (stereo not drawn) | 24.6 | 22.3 | 96.6* | 45.2 | 1.0 | -10.0
CN1C(=O)/C(=C\c2ccc(N3CCCCCC3)cc2)C(=O)NC1=S | -18.6 | -17.0 | 77.7* | 8.1 | 5.9 | -5.0
O=C1NC(=O)N(Cc2ccco2)C(=O)/C1=C/C=C/c1ccco1 | 87.0* | 33.9 | 62.9* | 95.4* | 77.6* | -15.4 | Peg3 prom inh-2=73.1*
CN(C)c1ccc(C=C2C(=O)NC(=S)NC2=O)cc1 | 25.3 | 3.3 | 88.6* | 36.0 | 23.5 | 2.5
SMILES | HIF-2a block | Shn3 3UTR inh | Peg3 prom inh-1 | MITF TRPM1 inh | CF NFkB inh | KKLEB cytotox | others
O=C1NCN(c2ccccc2)C12CCN(C(c1ccnc3ccccc13)c1nnnn1-c1ccc3c(c1)OCCO3)CC2 (stereo not drawn) | 5.3 | 6.7 | 41.4 | x | 12.3 | -6.7
O=Cc1cn(Cc2cccc(F)c2)c2ccccc12 | 11.9 | 11.1 | 85.2* | 2.4 | 11.4 | 4.3 | Peg3 prom inh-2=65.4*
Cc1ccc(S(=O)(=O)c2nc(-c3ccccc3Cl)oc2N(C)C2CCN(C)CC2)cc1 | -25.6 | -11.6 | 63.9* | x | 40.8 | -20.3 | Peg3 prom inh-2=78.2*
O=C1NC(=O)N(Cc2ccccc2)C(=O)/C1=C\C=C\c1ccco1 | 45.7* | -8.9 | 88.9* | 96.3* | 74.4* | -50.9* | Peg3 prom inh-2=62.5*
COC1/C=C/C=C(\C)Cc2cc(O)c(Cl)c(c2)N(C)C(=O)CC(OC(=O)C(C)C)C2(C)OC2C(C)C2CC1(O)NC(=O)O2 (stereo not drawn) | 34.6 | -15.3 | -22.5 | 59.2 | 58.3* | -22.7
C=Cc1cc(OC)c2c(c1)c(=O)oc1c2cc(OC)c2c(O)ccc(C3OC(C)C(O)C(C)(O)C3O)c21 (stereo not drawn) | 52.4* | 11.8 | 105.6* | 77.6* | 79.2* | -24.6 | Peg3 prom inh-2=98.4*
C/C=C1/C[C@@H](C)[C@](O)(CO)C(=O)OCC2=CCN3CC[C@@H](OC1=O)[C@@H]23 | 8.9 | -4.1 | 5.8 | -9.2 | 9.3 | 4.6
COC(=O)C1=C(c2ccc(C(C)=O)cc2)C[C@@H]2CC[C@H]1N2C(=O)NCCCOC(C)C | 10.2 | 3.9 | 7.2 | -6.5 | 0.8 | 7.2
C[C@H]1CC[C@H]2NCCN[C@H]2C1 | 0.4 | 9.6 | -8.3 | -8.1 | 12.3 | 2.3
CN1C(=O)/C(=C/C=C/c2ccco2)C(=O)NC1=S | 16.5 | 0.9 | 6.1 | 2.5 | 15.0 | -3.5
O=P(Oc1ccc(-c2ccccc2)cc1)(N1CC1)N1CC1 | -18.9 | -10.6 | -73.8 | -10.5 | 3.7 | 11.2
COc1ccc(CC2C(=O)NC(C)C(=O)N(C)C3C(=O)N(C)C(Cc4ccc(O)c(c4)Oc4ccc(cc4)C3O)C(=O)NC(C)C(=O)NC(C)C(=O)N2C)cc1 (stereo not drawn) | 87.0* | x | 96.0* | 104.2* | 82.1* | -48.6 | Peg3 prom inh-2=98.4*
CCCNC(=O)Cn1cnc2sc(C(=O)N3CCC4(CC3)OCCO4)c(C)c2c1=O | 10.6 | 2.6 | -2.4 | -15.1 | -21.7 | 10.6
Cc1c(C(=O)N2CCC3(CC2)OCCO3)sc2ncnc(N3CCN(c4ccccn4)CC3)c12 | -2.6 | 18.4 | 71.7* | 0.9 | -6.9 | -4.1 | Peg3 prom inh-2=55.6*

Compound activity (PubChem)
